Measurements as given in the supplement of paper PMC10849652.
Of roughly 8,800 targets only a part is listed; those with a hit were picked by preference. About 0.5% of all pairs of compound and target were hits. Unmarked numbers belong to inactive results.

Experiments:
Experiment in all cases: log2 fold change, soluble protein after heating vs DMSO (PISA); higher = thermal stabilisation; K562 lysate, 10 uM; active = over 0.2 and 3.5 SD of the protein, either way, in both replicates (recomputed)
vemurafenib = compound: CCCS(=O)(=O)Nc1ccc(F)c(C(=O)c2c[nH]c3ncc(-c4ccc(Cl)cc4)cc23)c1F [vemurafenib]
Outline: (§1)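 Quantification was by TMTpro 16plex LC-MS/MS with equalised channel sums, applied to the supernatant after 21,000xg for 90 min. Samples were crude K562 extract at 1 mg/mL protein in PBS pH 7.4 with 1 mM MgCl2, treated with 10 μM compound for 30 min, heated for 3 min across 48°C-58°C, pooled and brought to 0.5% NP-40 at 4°C. Values are log-two fold changes in thermal stability relative to solvent controls, from duplicates.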

[1] = compound: CCCS(=O)(=O)Nc1ccc(F)c(C(=O)c2c[nH]c3ncc(Cl)cc23)c1F
Outline: as §1

barasertib = compound: CCN(CCCOc1ccc2c(Nc3cc(CC(=O)Nc4cccc(F)c4)[nH]n3)ncnc2c1)CCOP(=O)(O)O [barasertib]
Outline: as §1

[2] = compound: CC[C@@H]1C(=O)N(C)c2cnc(Nc3ccc(C(=O)NC4CCN(C)CC4)cc3OC)nc2N1C1CCCC1
Outline: as §1

volasertib = compound: CC[C@@H]1C(=O)N(C)c2cnc(Nc3ccc(C(=O)N[C@H]4CC[C@H](N5CCN(CC6CC6)CC5)CC4)cc3OC)nc2N1C(C)C [volasertib]
Outline: as §1

[3] = compound: CCn1c(C(=O)N(C2CC2)C2CC2)cc2c3c(ncn3C)c(Nc3cc(C)n(C)n3)nc21
Outline: as §1

[4] = compound: CCn1cc(-c2ccnc3[nH]c(-c4cccc(CN(C)C)c4)cc23)c(-c2ccc(NC(=O)N(C)C)cc2)n1
Outline: as §1

[5] = compound: CN1CCC(CNc2ccc3ncc(-c4cccc(OC(F)(F)F)c4)n3n2)CC1
Outline: as §1

saracatinib = compound: CN1CCN(CCOc2cc(OC3CCOCC3)c3c(Nc4c(Cl)ccc5c4OCO5)ncnc3c2)CC1 [saracatinib]
Outline: as §1

sotrastaurin = compound: CN1CCN(c2nc(C3=C(c4c[nH]c5ccccc45)C(=O)NC3=O)c3ccccc3n2)CC1 [sotrastaurin]
Outline: as §1

Sequence of UniProt Q9NVM4 (Q9NVM4 whole entry, looked up): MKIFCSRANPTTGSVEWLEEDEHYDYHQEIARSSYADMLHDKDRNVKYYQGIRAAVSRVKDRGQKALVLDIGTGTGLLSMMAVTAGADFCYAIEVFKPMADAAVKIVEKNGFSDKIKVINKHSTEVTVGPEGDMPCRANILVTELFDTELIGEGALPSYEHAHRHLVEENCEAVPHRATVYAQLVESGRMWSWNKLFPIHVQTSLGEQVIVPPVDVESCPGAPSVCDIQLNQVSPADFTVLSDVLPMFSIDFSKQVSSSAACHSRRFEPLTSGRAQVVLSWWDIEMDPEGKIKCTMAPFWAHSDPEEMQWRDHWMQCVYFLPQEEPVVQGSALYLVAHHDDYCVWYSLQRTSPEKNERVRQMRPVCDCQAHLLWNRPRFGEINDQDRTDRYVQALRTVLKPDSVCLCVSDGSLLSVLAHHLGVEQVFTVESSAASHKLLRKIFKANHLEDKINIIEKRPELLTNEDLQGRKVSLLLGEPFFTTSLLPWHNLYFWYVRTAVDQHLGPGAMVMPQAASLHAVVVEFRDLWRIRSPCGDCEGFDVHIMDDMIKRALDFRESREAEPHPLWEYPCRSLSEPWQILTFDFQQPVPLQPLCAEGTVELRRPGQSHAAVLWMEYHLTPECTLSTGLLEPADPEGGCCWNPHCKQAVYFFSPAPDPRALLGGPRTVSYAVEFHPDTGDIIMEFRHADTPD
Sequence of UniProt Q9Y2I7 (Q9Y2I7 whole entry, looked up): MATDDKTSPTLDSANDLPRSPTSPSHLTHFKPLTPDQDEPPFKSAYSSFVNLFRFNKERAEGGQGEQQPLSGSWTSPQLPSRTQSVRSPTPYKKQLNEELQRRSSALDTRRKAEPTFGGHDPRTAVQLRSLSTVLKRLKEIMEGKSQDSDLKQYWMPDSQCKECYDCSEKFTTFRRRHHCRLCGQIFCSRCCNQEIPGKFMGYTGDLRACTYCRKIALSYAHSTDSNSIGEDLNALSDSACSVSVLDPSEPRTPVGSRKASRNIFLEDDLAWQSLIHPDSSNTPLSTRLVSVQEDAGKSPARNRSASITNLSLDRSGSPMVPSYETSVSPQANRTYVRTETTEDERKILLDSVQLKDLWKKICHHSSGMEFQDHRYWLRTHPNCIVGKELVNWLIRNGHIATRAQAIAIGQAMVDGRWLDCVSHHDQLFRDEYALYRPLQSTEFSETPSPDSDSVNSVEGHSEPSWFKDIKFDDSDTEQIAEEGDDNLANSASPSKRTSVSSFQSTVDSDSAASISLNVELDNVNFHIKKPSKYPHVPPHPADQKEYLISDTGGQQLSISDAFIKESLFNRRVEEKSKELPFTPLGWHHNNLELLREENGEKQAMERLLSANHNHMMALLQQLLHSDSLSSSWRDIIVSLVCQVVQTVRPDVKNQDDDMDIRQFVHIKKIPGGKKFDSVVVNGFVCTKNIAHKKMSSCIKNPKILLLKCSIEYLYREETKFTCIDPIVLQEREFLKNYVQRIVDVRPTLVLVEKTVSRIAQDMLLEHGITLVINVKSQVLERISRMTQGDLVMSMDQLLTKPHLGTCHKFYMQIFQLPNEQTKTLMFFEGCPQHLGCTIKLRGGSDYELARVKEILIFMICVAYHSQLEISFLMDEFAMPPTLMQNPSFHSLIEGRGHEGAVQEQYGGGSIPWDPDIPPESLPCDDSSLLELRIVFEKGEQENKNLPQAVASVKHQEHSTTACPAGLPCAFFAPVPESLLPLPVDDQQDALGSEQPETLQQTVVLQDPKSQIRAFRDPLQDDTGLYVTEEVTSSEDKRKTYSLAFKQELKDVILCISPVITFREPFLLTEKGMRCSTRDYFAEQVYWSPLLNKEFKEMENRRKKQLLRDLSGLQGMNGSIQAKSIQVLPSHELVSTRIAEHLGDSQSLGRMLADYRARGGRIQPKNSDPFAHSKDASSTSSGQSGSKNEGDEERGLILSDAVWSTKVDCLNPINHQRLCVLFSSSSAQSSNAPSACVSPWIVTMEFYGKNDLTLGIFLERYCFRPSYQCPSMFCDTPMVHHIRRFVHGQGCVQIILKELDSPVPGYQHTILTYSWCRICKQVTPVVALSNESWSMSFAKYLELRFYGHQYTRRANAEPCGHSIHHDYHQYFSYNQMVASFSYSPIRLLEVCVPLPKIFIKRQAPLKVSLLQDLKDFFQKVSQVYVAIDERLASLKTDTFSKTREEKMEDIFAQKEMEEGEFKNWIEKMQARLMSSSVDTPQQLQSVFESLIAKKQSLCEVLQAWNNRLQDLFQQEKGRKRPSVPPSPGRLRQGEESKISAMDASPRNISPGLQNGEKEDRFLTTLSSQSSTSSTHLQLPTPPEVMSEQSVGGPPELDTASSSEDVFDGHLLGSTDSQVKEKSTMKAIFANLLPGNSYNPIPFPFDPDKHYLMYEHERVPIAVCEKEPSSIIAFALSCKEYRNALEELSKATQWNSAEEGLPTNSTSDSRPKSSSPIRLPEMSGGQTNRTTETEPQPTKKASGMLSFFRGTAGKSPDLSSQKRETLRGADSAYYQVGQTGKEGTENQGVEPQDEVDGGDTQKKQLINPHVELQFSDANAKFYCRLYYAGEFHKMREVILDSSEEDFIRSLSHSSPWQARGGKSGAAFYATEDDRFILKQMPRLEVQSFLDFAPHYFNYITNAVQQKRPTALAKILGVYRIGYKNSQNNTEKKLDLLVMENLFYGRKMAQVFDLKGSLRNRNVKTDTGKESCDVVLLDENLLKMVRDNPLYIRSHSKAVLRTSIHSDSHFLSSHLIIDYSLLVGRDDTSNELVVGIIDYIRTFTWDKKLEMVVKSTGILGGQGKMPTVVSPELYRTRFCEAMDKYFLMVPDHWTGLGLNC
Sequence of UniProt P06454 (P06454 whole entry, looked up): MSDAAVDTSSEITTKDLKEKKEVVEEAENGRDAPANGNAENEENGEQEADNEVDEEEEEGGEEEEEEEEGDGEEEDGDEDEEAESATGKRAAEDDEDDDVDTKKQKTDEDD
Sequence of UniProt P18031 (P18031 whole entry, looked up): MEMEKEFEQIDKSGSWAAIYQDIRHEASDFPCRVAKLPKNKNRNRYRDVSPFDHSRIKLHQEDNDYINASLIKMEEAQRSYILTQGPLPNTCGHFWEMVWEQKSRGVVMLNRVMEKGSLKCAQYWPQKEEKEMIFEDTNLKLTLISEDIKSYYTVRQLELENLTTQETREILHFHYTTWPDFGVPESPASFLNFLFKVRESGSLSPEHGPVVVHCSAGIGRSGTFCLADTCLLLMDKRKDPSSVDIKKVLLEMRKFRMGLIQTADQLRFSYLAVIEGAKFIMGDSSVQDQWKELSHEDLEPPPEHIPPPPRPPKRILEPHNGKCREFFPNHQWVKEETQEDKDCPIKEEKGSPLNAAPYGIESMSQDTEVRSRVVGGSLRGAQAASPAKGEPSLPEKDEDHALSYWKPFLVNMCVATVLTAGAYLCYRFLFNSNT
Sequence of UniProt Q9UHX1 (Q9UHX1 whole entry, looked up): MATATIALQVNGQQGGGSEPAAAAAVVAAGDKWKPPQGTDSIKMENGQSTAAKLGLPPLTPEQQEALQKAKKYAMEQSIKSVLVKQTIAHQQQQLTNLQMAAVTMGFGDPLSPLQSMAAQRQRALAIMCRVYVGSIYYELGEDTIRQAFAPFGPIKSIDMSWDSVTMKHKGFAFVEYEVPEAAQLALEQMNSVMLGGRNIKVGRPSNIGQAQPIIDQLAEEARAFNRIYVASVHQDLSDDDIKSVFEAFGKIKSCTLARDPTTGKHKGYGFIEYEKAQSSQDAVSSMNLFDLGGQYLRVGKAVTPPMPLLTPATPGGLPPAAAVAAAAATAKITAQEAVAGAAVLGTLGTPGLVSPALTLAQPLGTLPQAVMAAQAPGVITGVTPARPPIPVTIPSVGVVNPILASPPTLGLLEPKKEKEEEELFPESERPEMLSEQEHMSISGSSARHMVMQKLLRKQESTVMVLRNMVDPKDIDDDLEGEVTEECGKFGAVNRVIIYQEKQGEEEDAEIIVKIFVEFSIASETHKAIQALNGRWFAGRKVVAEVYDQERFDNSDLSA
Sequence of UniProt P0CAP2 (P0CAP2 whole entry, looked up): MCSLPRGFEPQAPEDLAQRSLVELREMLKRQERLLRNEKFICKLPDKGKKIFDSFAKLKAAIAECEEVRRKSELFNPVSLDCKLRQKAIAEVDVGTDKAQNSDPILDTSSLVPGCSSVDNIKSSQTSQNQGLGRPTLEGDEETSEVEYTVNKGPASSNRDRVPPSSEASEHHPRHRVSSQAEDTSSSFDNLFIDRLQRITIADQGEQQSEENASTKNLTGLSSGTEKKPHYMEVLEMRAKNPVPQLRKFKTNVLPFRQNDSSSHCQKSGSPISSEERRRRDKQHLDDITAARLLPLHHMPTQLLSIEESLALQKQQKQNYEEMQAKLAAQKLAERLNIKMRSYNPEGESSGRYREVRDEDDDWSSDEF
Sequence of UniProt Q9Y5K3 (Q9Y5K3 whole entry, looked up): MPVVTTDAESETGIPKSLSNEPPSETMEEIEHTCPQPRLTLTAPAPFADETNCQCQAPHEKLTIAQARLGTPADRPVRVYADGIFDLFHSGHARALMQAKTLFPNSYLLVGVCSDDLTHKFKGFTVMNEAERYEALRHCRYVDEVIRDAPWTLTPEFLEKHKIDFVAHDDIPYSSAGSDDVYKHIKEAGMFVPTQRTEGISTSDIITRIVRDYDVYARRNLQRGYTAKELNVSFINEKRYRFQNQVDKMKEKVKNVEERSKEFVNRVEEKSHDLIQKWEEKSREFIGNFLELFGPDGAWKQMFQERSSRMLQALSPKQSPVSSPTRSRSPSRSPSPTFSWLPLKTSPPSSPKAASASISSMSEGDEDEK
Sequence of UniProt P28065 (P28065 whole entry, looked up): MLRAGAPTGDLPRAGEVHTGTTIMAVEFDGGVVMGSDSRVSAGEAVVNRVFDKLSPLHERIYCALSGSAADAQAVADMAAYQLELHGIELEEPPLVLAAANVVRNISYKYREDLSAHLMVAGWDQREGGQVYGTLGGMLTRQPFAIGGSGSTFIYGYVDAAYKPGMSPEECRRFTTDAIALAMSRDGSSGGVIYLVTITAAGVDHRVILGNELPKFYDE
Sequence of UniProt Q03393 (Q03393 whole entry, looked up): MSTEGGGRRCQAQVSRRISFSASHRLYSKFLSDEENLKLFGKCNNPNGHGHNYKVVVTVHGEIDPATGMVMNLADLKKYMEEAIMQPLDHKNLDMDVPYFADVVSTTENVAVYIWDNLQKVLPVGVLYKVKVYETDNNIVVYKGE

Target	log2 fold change (vemurafenib)	log2 fold change [1]	log2 fold change (barasertib)	log2 fold change [2]	log2 fold change (volasertib)	log2 fold change [3]	log2 fold change [4]	log2 fold change [5]	log2 fold change (saracatinib)	log2 fold change (sotrastaurin)
POLB (UniProt P06746)	-0.013	0.003	-0.029	-0.013	-0.025	0.032	-0.015	-0.07	0.033	0.048
PGPEP1 (UniProt Q9NXJ5)	0.021	0.022	-0.036	-0.091	-0.027	0.036	-0.096	0.03	0	-0.056
PELO (UniProt Q9BRX2)	0	0.021	0.037	-0.115	-0.066	-0.014	0.404 (active)	-0.183	-0.001	-0.018
PHKG2 (UniProt P15735)	-0.074	-0.055	0.126	0.074	0.073	-0.007	-0.103	0.045	0.062	-0.054
PSMB9 (UniProt P28065)	-0.105	0.037	0.158	0.335 (active)	0.028	-0.06	-0.165	0.027	0.037	0.018
PTMA (UniProt P06454)	0.022	-0.049	0.018	0.06	0.004	-0.031	0.569 (active)	-0.337 (active)	-0.061	0.04
PIKFYVE (UniProt Q9Y2I7)	-0.022	0.042	0.26	-0.036	-0.047	0.04	-0.056	0.038	0.054	0.038
PHF14 (UniProt O94880)	0.079	-0.127	-0.046	0.341	0.004	-0.02			-0.047	
PPIL3 (UniProt Q9H2H8)	0.048	-0.017	0.099	-0.004	-0.007	0.027	0.067	0.021	0.004	-0.03
PTPN1 (UniProt P18031)	0.04	-0.005	0.042	-0.029	-0.04	0.033	-0.061	-0.03	0.022	0.069
PYCR2 (UniProt Q96C36)	0.004	-0.005	0.006	0.036	0.016	-0.001	0.099	0.012	-0.012	-0.014
PRMT7 (UniProt Q9NVM4)	0.058	-0.006	0.018	-0.02	0.001	-0.013	0.013	0.003	0.045	0.009
PI4KA (UniProt P42356)	0.005	0.014	0	0.007	-0.064	0.019	-0.069	0.164	0.016	0.056
PFKFB3 isoform 4 (UniProt Q16875)	-0.022	0.134	0.003	-0.003	0.067	0.037	0.003	-0.046	-0.024	0.034
PRPF6 (UniProt O94906)	-0.019	0.004	0.039	-0.057	-0.015	0.019	0.034	-0.049	0.009	0.025
PUS3 (UniProt Q9BZE2)	0.083	0.036	0.074	-0.058	-0.007	0.071	0.193	-0.195	0.018	0.052
PUF60 isoform 2 (UniProt Q9UHX1)	-0.126	0.101	-0.057	0.047	0.021	-0.062	1.25 (active)	-0.115		-0.043
PPP2R5B (UniProt Q15173)	-0.036	0	-0.016	-0.057	0.031	0	-0.01	-0.079	0.001	-0.074
PRKD3 (UniProt O94806)	-0.148	-0.057	0.161	-0.25	-0.06	-0.143	-0.876 (active)	0.219		0.086
PFKP (UniProt Q01813)	-0.047	-0.056	0.018	-0.005	0.015	-0.007	0.052	-0.033	0.008	-0.025
POLR2M (UniProt P0CAP2)	0.014	0.02	0.021	-0.108	-0.024	0.008	-0.055	0.067	-0.007	0.041
PPP2R5C isoform 5 (UniProt Q13362)	-0.056	-0.013	-0.03	-0.063	0.014	0.058	0.046	-0.08	0	-0.011
PCYT1B (UniProt Q9Y5K3)	0.013	0.011	0.012	0.046	0.017	0.008	-0.094	0.063	0.012	-0.002
PCBP2 (UniProt H3BRU6)	0.13	-0.031	-0.115	0.085	0.036	-0.082	-0.041	0.047	0.1	0.179
PSTPIP2 (UniProt Q9H939)	0.022	0.018	0.01	-0.029	-0.037	-0.007	0.063	-0.09	0.032	0
PTS (UniProt Q03393)	0.33 (active)	0.044	0.051	0.054	0.014	0.02	-0.045	0.01	0.104	0.057
PRIM2 (UniProt P49643)	0.025	0.04	-0.005	-0.034	-0.048	0.019	-0.027	-0.046	-0.03	0.02
PI4KB (UniProt Q9UBF8)	0.222 (active)	0.011	-0.051	0.049	-0.026	-0.016	-0.038	0.134	-0.006	0.012
QKI (UniProt Q96PU8)	-0.006	0.024	-0.027	0.087	-0.021	0.001	-0.196	0.107	0.047	0
PLEKHA5 isoform 6 (UniProt Q9HAU0)	0.003	-0.003	0.043	-0.005	0.003	0.026	-0.117	-0.088	0.027	0.02
